Screens: PubChem BioAssay, National Center for Advancing Translational Sciences (NCATS)
A selection: hits, their analogues and other compounds. The true share with any hit is near 1.4%.
NS1 inh: qHTS Assay for Inhibitors of Influenza NS1 Protein Function | Potency, µM (series often up to 46.1 µM), for the others: at the top dose activity, positive = more growth | 0.4% of 270,000 active | AID 2326, 2010; calls by dose curve; also: actives are rising curves; nearly all actives have a fitted effect of over 50% in size
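Growth recovery, yeast-based: influenza A NS1 expressed in S. cerevisiae causes slow growth, and suppressors are detected by OD600. The parent strain without NS1 is used as positive control.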
AmpC inh detg: qHTS Inhibitors of AmpC Beta-Lactamase (assay with detergent) | P00811 | AmpC hydrolysis of nitrocefin, absorbance 480 nm, 0.01% Triton | Potency, µM (highest dose often 114 µM), without a hit: at the highest dose activity change, negative = inhibition, usual class: inhibitors | 0.041% of 370,000 active | AID 485294, 2010;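 also: 0% = no-compound wells and -100% = no-enzyme wells; nearly all actives have a fitted effect of over 25% in size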
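20 mM phosphate pH 7.0 + 0.01% (detergent screen) or 0.0001% Triton X-100; 5.3 nM AmpC reagent; cpd preinc 15 min RT; nitrocefin (800 uM stock) to start; A480 q20 s × 4 min; Activity was normalised to no-enzyme and no-compound control wells.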
SARS PLpro yeast: qHTS of Yeast-based Assay for SARS-CoV PLP; S. cerevisiae expressing SARS-CoV PLpro, growth rescue; Potency, µM (series often up to 32.9 µM), without a hit: at the top dose activity, positive = growth rescue, actives largely listed as activators; 0.19% of 330,000 active; calls by dose curve; also: 0% is about no effect; nearly all actives have a fitted effect of over 55% in size
Giardia FBPA inh-1: qHTS Assay for Inhibitors of Fructose-1,6-bisphosphate Aldolase from Giardia Lamblia. purified Giardia FBPA. Potency, µM (series often up to 59.6 µM), for the others: at the highest dose activity, negative = inhibition, actives largely listed as inhibitors. 0.71% of 290,000 active. AID 2451, 2010; also: % is scaled to controls: 0 for no effect and ±100 for the full control effect; nearly all actives have a fitted effect of over 55% in size
Target sequence (A8B2U2 whole entry, looked up): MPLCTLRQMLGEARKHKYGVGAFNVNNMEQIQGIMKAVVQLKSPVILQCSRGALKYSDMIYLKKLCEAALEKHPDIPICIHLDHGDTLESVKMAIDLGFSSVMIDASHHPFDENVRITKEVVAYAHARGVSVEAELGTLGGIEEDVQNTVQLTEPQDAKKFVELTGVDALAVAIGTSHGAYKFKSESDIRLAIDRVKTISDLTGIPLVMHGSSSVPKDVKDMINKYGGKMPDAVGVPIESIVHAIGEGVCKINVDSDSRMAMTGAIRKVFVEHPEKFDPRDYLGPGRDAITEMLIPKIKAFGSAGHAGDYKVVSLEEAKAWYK
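40 nM FBPA preincubated 10 min at RT with compound (up to 57.5 uM final), then substrate plus GAPDH/TPI/NAD/arsenate coupling and diaphorase/resazurin added. Fluorescence read after 20 min at RT, 525/598 nm.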
AmpC no deterg: qHTS Inhibitors of AmpC Beta-Lactamase (assay without detergent); P00811; AmpC nitrocefin hydrolysis, absorbance 480 nm, 0.0001% Triton; Potency, µM (top dose mostly 57.1 µM), for the others: at the top dose activity change, negative = inhibition, actives largely listed as inhibitors; 0.52% of 330,000 active; AID 485341, 2010;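 also: plate controls were no compound for no effect and no enzyme for full effect; nearly all actives have a fitted effect of over 20% in size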
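AmpC (5.3 nM in the dispensed reagent) in 20 mM phosphate pH 7.0 with 0.01% (detergent screen) or 0.0001% Triton X-100 was preincubated with compounds for 15 min at room temperature. Nitrocefin was then added from an 800 uM solution, and hydrolysis was followed at 480 nm.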
Giardia growth: qHTS Assay for Inhibitors of Fructose-1,6-bisphosphate Aldolase from Giardia Lamblia: Giardia lamblia growth inhibition | Potency, µM (doses to about 57.5 µM), inactives show top-dose activity change, negative = inhibition, actives largely listed as inhibitors | Giardia lamblia trophozoite growth inhibition | 5% of 1,500 active | shares compounds with Giardia FBPA inh-1;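 also: trophozoites exposed to compound for 48 h at 37 °C; % is scaled to controls: 0 for no effect and ±100 for the full control effect; nearly all actives have a fitted effect of over 70% in size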
Mammalian tox: qHTS Assay for Inhibitors of Fructose-1,6-bisphosphate Aldolase from Giardia Lamblia: Mammalian cellular toxicity. shares compounds with Giardia FBPA inh-1. 4% of 1,500 active. mammalian cell viability counter-screen, qHTS. AID 2786, 2010. Potency, µM (titrated, usually from 57.5 µM), for inactives: at the top dose viability change, negative = toxicity, usual class: inhibitors;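 also: Chinese hamster ovary cells used as mammalian cytotoxicity surrogate; viability measured as cellular ATP by luminescence; compound exposure lasted 48 h before reading; % is scaled to controls: 0 for no effect and ±100 for the full control effect; nearly all actives have a fitted effect of over 60% in size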
Giardia FBPA inh-2: qHTS Assay for Inhibitors of Fructose-1,6-bisphosphate Aldolase from Giardia Lamblia: Primary screen confirmation. shares compounds with Giardia FBPA inh-1. purified Giardia aldolase enzyme activity, qHTS. AID 2787, 2010. 5% of 1,500 active. Potency, µM (series often up to 57.5 µM), for the others: at the top dose activity change, negative = inhibition, hits mostly inhibitors; also: % is scaled to controls: 0 for no effect and ±100 for the full control effect; nearly all actives have a fitted effect of over 45% in size
Rabbit FBPA inh: qHTS Assay for Inhibitors of Fructose-1,6-bisphosphate Aldolase from Giardia Lamblia: Rabbit FBPA Selectivity; 4% of 1,500 active; Potency, µM (titrated, usually from 57.5 µM), inactives show top-dose activity, negative = inhibition, actives largely listed as inhibitors; AID 2794, 2010; shares compounds with Giardia FBPA inh-1; Rabbit muscle FBPA enzyme inhibition, selectivity counter-screen; also: % is scaled to controls: 0 for no effect and ±100 for the full control effect; nearly all actives have a fitted effect of over 60% in size
Target sequence (P00883 whole entry, looked up): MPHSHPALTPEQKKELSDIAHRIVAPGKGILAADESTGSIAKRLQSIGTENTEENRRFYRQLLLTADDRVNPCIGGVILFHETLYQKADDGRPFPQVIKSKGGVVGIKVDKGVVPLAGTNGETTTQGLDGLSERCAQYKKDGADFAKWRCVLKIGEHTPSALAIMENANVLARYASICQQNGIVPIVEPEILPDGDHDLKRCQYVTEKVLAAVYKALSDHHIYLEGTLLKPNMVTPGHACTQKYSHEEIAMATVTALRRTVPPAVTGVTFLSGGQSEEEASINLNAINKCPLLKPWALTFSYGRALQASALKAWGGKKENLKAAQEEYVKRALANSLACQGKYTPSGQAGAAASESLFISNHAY
GAPDH coupling: qHTS Assay for Inhibitors of Fructose-1,6-bisphosphate Aldolase from Giardia Lamblia: Coupling assay counterscreen confirmation | shares compounds with Giardia FBPA inh-1 | GAPDH coupling enzyme counterscreen, biochemical, qHTS | Potency, µM (titrated, usually from 57.5 µM), without a hit: top-dose activity change, negative = inhibition, hits mostly inhibitors | 6% of 1,500 active; also: % is scaled to controls: 0 for no effect and ±100 for the full control effect; nearly all actives have a fitted effect of over 55% in size
Starred values were filed as active, the others as inactive; ? = inconclusive; . = no result given; [ ] = dose if it differs, or a comment. Unless noted, calls follow the shape of the dose curve; as a rule, active = well fitted curve in the direction sought with a large enough effect; inconclusive = small, poorly fitted or top-dose-only effect, or another doubt; inactive = no such curve, though single readings can be large; an effect the other way counts as inactive or inconclusive. Potency is read from the fitted curve at half-maximal effect.

SMILES	NS1 inh	AmpC inh detg	SARS PLpro yeast	Giardia FBPA inh-1	AmpC no deterg	Giardia growth	Mammalian tox	Giardia FBPA inh-2	Rabbit FBPA inh	GAPDH coupling
Cc1ccsc1/C=N/NC(=O)c1cc(-c2ccncc2)nc2ccccc12	23%	-5%	-9%	-2%	161%	.	.	.	.	.
Cn1c(=O)cc(C(=O)N/N=C/c2ccc(F)cc2)[nH]c1=O	5%	-1%	2%	16µM*	-6%	122%	14%	5%	-7%	6%
COc1ccc(NS(=O)(=O)c2c(C)cc(C)cc2C)cn1	-28%	-12%	2%	?	-20%	-13%[38.3 µM]	1%	-17%	-20%	-20%
NC(=S)NNc1ccc(Cl)c(Cl)c1	-63%	4%	-22%	13µM*	-16%	13%	-10%	-15%	3%	-6%
CN1CCN(C(=S)NC(=O)c2ccc(-c3ccccc3)cc2)CC1	-3%	8%	0%	18µM*	17%	-11%[10.4 µM]	2%	6%	12%	-5%
COc1ccccc1-n1ccnc(SCC(=O)NC2CCCC2)c1=O	.	?	22%	.	-20%	.	.	.	.	.
CC(=O)Oc1ccc2oc(/C=C/N(C)C)c([N+](=O)[O-])c2c1	4%	?	10%	1%	-17%	.	.	.	.	.
CC(C)C(NS(=O)(=O)/C=C/c1ccccc1)C(=O)NCc1ccc(F)cc1 (stereo not given)	7%	-9%	1%	13%	21%	.	.	.	.	.
Cc1noc(C)c1/C=N/Nc1ccccn1	.	-5%	-3%	3%	-10%	.	.	.	.	.
CCOc1ccccc1NS(=O)(=O)c1c(C)noc1C	-6%	?	1%	13µM*	-35%	-28%	0%	?	?	40µM*
O=[N+]([O-])c1ccc(O)c(/C=N/NC(=S)Nc2ccc(Cl)cc2Cl)c1	-4%	-6%	9%	17%	-40%	.	.	.	.	.
CCOc1cc(/C=C/C(=O)O)ccc1OCc1ccccc1	.	7%	2%	?	-16%	.	.	.	.	.
COc1ccc(C(=O)Nc2cc(C)nn2-c2cccc(F)c2)cc1OC	1%	-14%	-1%	4%	-4%	.	.	.	.	.
CN(CCOc1ccccc1)CC(=O)Nc1ccc(S(=O)(=O)N2CCCC2)cc1	-1%	-9%	-1%	16µM*	15%	?	1%	8%	12%	2%
C[C@@H]1CN([C@@H](C)CO)C(=O)c2cccc(NS(C)(=O)=O)c2O[C@H]1CN(C)Cc1ccc(C(=O)O)cc1	.	.	-3%	.	-29%	.	.	.	.	.
O=C(CCCn1c(=S)[nH]c2ccsc2c1=O)NCc1ccco1	-2%	-14%	1%	16µM*	-16%	-3%	-3%	-1%	2%	12%
COc1ccc(N2CSC3=C(C#N)C(c4cccc(OC)c4OC)CC(=O)N3C2)cc1 (stereo not given)	-34%	-11%	0%	2µM*	-46%	15%	7%	?	?	?
O=C(Nn1cc(C(=O)Nc2ccc(F)cc2F)c2ccccc2c1=O)c1cnccn1	.	-12%	-7%	18µM*	-17%	?	-9%	-9%	1%	-17%
COCc1cc(=O)[nH]c(Nc2nc3ccccc3o2)n1	-36%	-5%	1%	10µM*	-28%	-11%[38.3 µM]	?	18%	-3%	?
CN1CCN(C(=O)c2ccc3c(=O)n(Cc4ccc(Cl)cc4)c(=S)[nH]c3c2)CC1	5%	-3%	-1%	0%	145%	.	.	.	.	.
COc1ccc(CN2CCN(Cc3ccccc3F)CC2)cc1	0%	-9%	1%	16µM*	-5%	16%	-3%	-1%	9%	1%
N#C/C(=C(/O)c1ccc(Cl)cc1)c1nc2ccccc2[nH]1	1%	1%	-1%	5%	-12%	.	.	.	.	.
CCOc1ccc(CN2CCN(S(=O)(=O)c3ccc(NC(C)=O)cc3)CC2)cc1	.	5%	1%	16µM*	69%	?	1%	3%	7%	4%
N=C1/C(=C/c2coc3ccccc3c2=O)C(=O)N=C2SC(c3ccco3)=NN12	0%	0%	1%	16µM*	-42%	-14%	4%	-2%	6%	11%
O=C(c1ccncc1)N1CCC[C@@]2(CCN(c3ccccc3)C2)C1	.	.	.	-16%	.	.	.	.	.	.
SMILES	NS1 inh	AmpC inh detg	SARS PLpro yeast	Giardia FBPA inh-1	AmpC no deterg	Giardia growth	Mammalian tox	Giardia FBPA inh-2	Rabbit FBPA inh	GAPDH coupling
COc1ccc(C2/C(=C(/O)c3ccc(C)cc3)C(=O)C(=O)N2c2ccccn2)cc1 (stereo not given)	2%	-9%	1%	12%	-3%	.	.	.	.	.
O=C(Nc1nc(-c2ccc([N+](=O)[O-])cc2)cs1)c1c(F)cccc1F	13%	-2%	0%	0%	-12%	.	.	.	.	.
S=C(Nc1ccccn1)c1ccccn1	-14%	?	-3%	3.2µM*	-24%	-9%[38.3 µM]	13µM*	?	-29%	?
O=C(Nc1nccs1)C1CC=CCC1 (stereo not given)	15%	?	3%	-11%	-13%	.	.	.	.	.
O=C(Nc1nnc(C2=COCCO2)o1)c1ccc(Cc2ccccc2)cc1	-4%	3%	-1%	18µM*	-33%	?	-3%	2%	8%	-3%
O=C(NNc1ccnc2cc(Cl)ccc12)C1CCCCC1	.	-1%	3%	-1%	-24%	.	.	.	.	.
Cc1ccc(OCCOCCN2CCCCC2)c([N+](=O)[O-])c1	0%	-7%	0%	20µM*	20%	28%	-11%	-7%	3%	4%
O=C(O)c1ccc(N=NN2CCCC2)cc1	.	2%	2%	6%	-15%	.	.	.	.	.
CN1CCc2c(sc(/N=C/c3c[nH]c4ccccc34)c2C#N)C1	-2%	3%	2%	18µM*	21%	14%[10.4 µM]	-16%	-25%	-19%	?
Cc1cccc(/C=C/c2onc(C)c2S(=O)(=O)N2CCC(C(=O)N3CCCCC3)CC2)c1	?	-6%	-2%	.	118%	.	.	.	.	.
